From PubChem BioAssay
An excerpt weighted towards active compounds, which were near 7.9% of everything screened.
MITF inhib: blocks MITF activity | TRPM1 promoter luciferase, luminescence, 24 h | inhibition, % (concentration not given with the values) | 0.28% of 37,000 active; in the data active = inhibition above about 85%;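 also: human melanocyte line stably carrying TRPM1 promoter luciferase reporter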
Shh pathway inh: blocks Sonic Hedgehog signaling. 2.1% of 22,000 active. inhibition, % (concentration not given with the values). AID 2313. Shh-LIGHT2 Gli-luciferase reporter, 30 h;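 active = mean inhibition across valid replicates above about 65%, limit read from the data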;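 also: pathway switched on by Shh-conditioned medium diluted 1 in 25 in low serum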
NOMO-1 viab: STK33 inhibitor candidate reducing NOMO-1 cell viability; NOMO-1 AML viability, CellTiter-Glo luminescence, 72 h; inhibition, % (test concentration not listed); 7.5% of 37,000 active; in the data active = inhibition above about 80%
PD-1 reversal: activators reversing PD-1 mediated T-cell inhibition; primary human CD4 T cells, PD-L1 beads, CellTiter-Glo 96 h; activation, % (test concentration not listed); 29,000 tested, under 10 active; AID 2316; call rule not given here;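 also: 0% = median vehicle wells and 100% = positive control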
Active calls of the source: *.

For N#CC1=C(N)C(C#N)=c2s/c(=C/c3cccc(F)c3)c(=O)n2C1c1cccc(F)c1 (stereo unspecified) the results were MITF inhib -13.1, Shh pathway inh -25.9, NOMO-1 viab 115.7* and PD-1 reversal 0.9.
`CC(C)c1cc(C(=O)N2CCOCC2)c(NC(=O)c2cc(-c3cccnc3)nc3ccc(Br)cc23)s1` gave MITF inhib -11.0 and NOMO-1 viab 5.6.
Screening COc1ccc(NC(=O)Cn2cnc3sc(-c4ccccc4)cc3c2=O)cc1 returned MITF inhib 5.8, NOMO-1 viab -7.1 and PD-1 reversal 0.1.
Screening CCc1cccc(C)c1NC(=O)CSc1nnc(-c2ccncc2)n1-c1ccc(C)cc1 returned MITF inhib 3.6, NOMO-1 viab 7.5 and PD-1 reversal -0.7.
Screening Cc1oc(-c2ccc3c(c2)OCCO3)cc1C(=O)NCC(=O)O returned MITF inhib 86.4*, NOMO-1 viab 1.9 and PD-1 reversal 0.2.
For CCOC(=O)COc1c(C#N)sc2c1c(=O)n(-c1ccccc1)c(=S)n2-c1ccccc1 the results were MITF inhib -3.8, Shh pathway inh 9.2, NOMO-1 viab 112.2* and PD-1 reversal -1.0.
`Cn1c(SCC(=O)Nc2cccc(C(F)(F)F)c2)nnc1-c1cc2cc(Cl)ccc2o1` gave MITF inhib -16.4, NOMO-1 viab 14.2 and PD-1 reversal 1.0.
Screening C[C@H](CO)N1C[C@H](C)[C@@H](CN(C)Cc2ccc3c(c2)OCO3)Oc2c(NC(=O)CCCCCC(=O)Nc3ccccc3N)cccc2C1=O returned MITF inhib 24.2, NOMO-1 viab 123.4* and PD-1 reversal -0.4.
Cc1cc(Cl)ccc1OCC(O)CN1CCC(CN2C(=O)c3cccc4cccc(c34)C2=O)CC1 (stereo unspecified) was read as MITF inhib 0.5 and NOMO-1 viab 119.2*.
Screening Cc1ccccc1NC(=O)CCc1nc(-c2ccccc2F)no1 returned MITF inhib -16.3, NOMO-1 viab 23.7 and PD-1 reversal 0.1.
Screening C[C@@H]1CN([C@H](C)CO)C(=O)c2cccc(NC(=O)Nc3ccc(C(F)(F)F)cc3)c2O[C@@H]1CN(C)C(=O)Nc1ccc2c(c1)OCO2 returned MITF inhib 9.8, Shh pathway inh -12.3, NOMO-1 viab 111.8* and PD-1 reversal -3.1.
For C[C@@H]1CN([C@H](C)CO)C(=O)c2cccc(NC(=O)C3CCCCC3)c2O[C@H]1CN(C)CC1CCCCC1 the results were MITF inhib 18.2, Shh pathway inh 6.0, NOMO-1 viab 111.3* and PD-1 reversal -4.6.
For C[C@H]1CN([C@@H](C)CO)C(=O)Cc2cc(NC(=O)Nc3cccc4ccccc34)ccc2O[C@@H]1CN(C)Cc1ccc(C(=O)O)cc1 the results were MITF inhib 2.6, Shh pathway inh -22.2, NOMO-1 viab 3.1 and PD-1 reversal 3.2.
For C=CCN1C(=O)/C(=C/c2cc(C)n(CCOC)c2C)C(=O)NC1=S the results were MITF inhib 22.4, Shh pathway inh 3.2, NOMO-1 viab 10.2 and PD-1 reversal 2.5.
Screening C[C@H](CO)N1C[C@H](C)[C@H](CN(C)Cc2ccc(C(F)(F)F)cc2)Oc2c(NC(=O)CCCCCC(=O)Nc3ccccc3N)cccc2C1=O returned MITF inhib 8.0, NOMO-1 viab 114.6* and PD-1 reversal -0.1.
Screening C=CCc1ccc(O[C@@H]2O[C@H](CO[C@@H]3O[C@@H](C)[C@H](O)[C@@H](O)[C@H]3O)[C@@H](O)[C@H](O)[C@H]2O)c(O)c1 returned MITF inhib -8.3, Shh pathway inh -5.4, NOMO-1 viab 7.4 and PD-1 reversal 1.0.
COc1cc2c(cc1NC(=O)COc1cccc(C)c1C)oc1ccccc12 was read as MITF inhib -4.7, NOMO-1 viab 14.6 and PD-1 reversal 3.1.
For CCN(CC)c1ccc2cc(C(N)=O)c(=Nc3ccc(F)cc3)oc2c1 the results were MITF inhib 1.6, Shh pathway inh -26.8, NOMO-1 viab 93.9* and PD-1 reversal -0.6.
For CCOC(=O)CSc1c(-c2cccs2)[nH]c2ccccc12 the results were MITF inhib 37.0, Shh pathway inh -15.0, NOMO-1 viab 139.4* and PD-1 reversal -2.9.
Screening C[C@@H]1O[C@@H](O[C@H]2[C@H](O[C@H]3CC[C@@]4(C)C(CC[C@]5(C)C4C=C[C@]46OC[C@@]7(CCC(C)(C)C[C@H]74)[C@@H](O)C[C@]65C)[C@]3(C)CO)O[C@H](CO)[C@@H](O)[C@@H]2O[C@@H]2O[C@H](CO)[C@@H](O[C@@H]3O[C@@H](C)[C@H](O)[C@@H](O)[C@H]3O)[C@H](O)[C@H]2O)[C@H](O)[C@H](O)[C@H]1O (stereo partly specified) returned Shh pathway inh 103.6*.
`CC(Oc1cccc(Br)c1)C(=O)NCc1ccco1` (stereo unspecified) gave MITF inhib -1.7, NOMO-1 viab -4.7 and PD-1 reversal -0.9.
COc1cc2[nH]c(=S)n(CCc3cnc[nH]3)c(=O)c2cc1OC was read as MITF inhib -9.1, NOMO-1 viab 4.8 and PD-1 reversal 2.3.
For c1ccc2cc3c(Nc4ccc(N5CCOCC5)cc4)ccnc3cc2c1 the results were MITF inhib 11.5, NOMO-1 viab 136.3* and PD-1 reversal -0.8.
For C[C@]12CCC3c4ccc(O)cc4CCC3C1C[C@@H](O)[C@@H]2O (stereo partly specified) the results were MITF inhib 2.4, Shh pathway inh inconclusive and NOMO-1 viab 9.7.
Screening C[C@@H]1CCCCO[C@@H](CN(C)Cc2ccc(Cl)c(Cl)c2)[C@@H](C)CN([C@H](C)CO)C(=O)c2cc(NC(=O)c3ccccc3)ccc2O1 returned MITF inhib 30.5, Shh pathway inh 11.5, NOMO-1 viab 121.7* and PD-1 reversal -6.3.
Screening C[C@H](CO)N1C[C@H](C)[C@H](CN(C)Cc2ccc(C(F)(F)F)cc2)Oc2ccc(NC(=O)Nc3cccc4ccccc34)cc2CC1=O returned MITF inhib 23.5 and NOMO-1 viab 125.4*.
O=C(CC(Sc1ccccc1C(=O)O)c1ccc(F)cc1)c1ccc(F)cc1 (stereo unspecified) was read as MITF inhib 8.6, Shh pathway inh -38.6, NOMO-1 viab 116.6* and PD-1 reversal -3.3.
`CSc1sc(C#N)c2c1C(=O)CC(c1ccccc1)C2` (stereo unspecified) gave MITF inhib 11.2, Shh pathway inh 86.5*, NOMO-1 viab 18.7 and PD-1 reversal -0.9.
`C[C@@H]1CN([C@@H](C)CO)C(=O)c2cc(NC(=O)C3CCCCC3)ccc2O[C@@H]1CN(C)Cc1ccc(Oc2ccccc2)cc1` gave MITF inhib 4.2, Shh pathway inh 38.7, NOMO-1 viab 115.2* and PD-1 reversal 0.1.
For NC(=O)NC(=O)Cc1ccccc1 the results were MITF inhib -10.8, Shh pathway inh 3.4 and NOMO-1 viab 27.1.
For C[C@@H]1CN([C@H](C)CO)C(=O)c2cccc(NC(=O)Nc3ccc(C(F)(F)F)cc3)c2O[C@H]1CN(C)C(=O)NC1CCCCC1 the results were MITF inhib 31.6, Shh pathway inh -4.7, NOMO-1 viab 74.8 and PD-1 reversal -6.7.
COc1ccc(NC(=O)Nc2ccc3c(c2)CC(=O)N([C@@H](C)CO)C[C@H](C)[C@@H](CN(C)Cc2ccc(Oc4ccccc4)cc2)O3)cc1 was read as MITF inhib 31.6, Shh pathway inh 51.4, NOMO-1 viab 118.6* and PD-1 reversal -4.0.
Screening Cc1ccc(NC(=S)NC(=O)C23CC4CCC(CC(C4)C2)C3)cc1 returned MITF inhib -12.9, Shh pathway inh -4.7, NOMO-1 viab 26.4 and PD-1 reversal 0.4.
For Cc1ccc(S(=O)(=O)N(CC(N)=O)c2ccc(Cl)c(Cl)c2)cc1 the results were MITF inhib 18.9 and NOMO-1 viab 34.2.
`O=C(CSC1N=C2C=CC=CC2O1)c1ccccc1` (stereo unspecified) gave MITF inhib -31.6, Shh pathway inh -98.0, NOMO-1 viab 49.1 and PD-1 reversal -1.4.
